# Data from the supplement of paper PMC8728848.
# The full list was thinned out, with the strongest signals kept by preference.
# Key:
# Experiment in all cases: glycan array binding signal (z-score within array); higher = stronger binding
# Details in all cases: glycan notation: IUPAC condensed, linker removed; mutation: D21K
# [1] = target: GalNAc3S(b1-4)GlcNAc
# Method in brief: (§1)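 Negative Z-scores can be read as non-binding. The Z-score is calculated within each array and then averaged across arrays of one protein sequence at different concentrations or buffers and across linkers. Arrays, 3228 in all, were curated from the Consortium for Functional Glycomics database and kept only where the protein sequence was available.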
# [2] = target: GalNAc4S6S(b1-4)GlcNAc
# Method in brief: as §1
# [3] = target: Glc(a1-6)Glc(a1-6)Glc
# Method in brief: as §1
# [4] = target: GlcA(b1-3)GlcNAc
# Method in brief: as §1
# [5] = target: GlcNAc(b1-2)[GlcNAc(b1-6)]Man(a1-6)[GlcNAc(b1-2)Man(a1-3)]Man(b1-4)GlcNAc(b1-4)GlcNAc
# Method in brief: as §1
# [6] = target: GlcNAc(b1-3)Gal
# Method in brief: as §1
# [7] = target: GlcNAc(b1-3)Gal(b1-4)Glc
# Method in brief: as §1
# [8] = target: GlcNAc(b1-3)Gal(b1-4)GlcNAc
# Method in brief: as §1
# [9] = target: GlcNAc(b1-3)Gal(b1-4)GlcNAc(b1-3)Gal(b1-4)GlcNAc(b1-2)Man(a1-3)[GlcNAc(b1-3)Gal(b1-4)GlcNAc(b1-3)Gal(b1-4)GlcNAc(b1-2)Man(a1-6)]Man(b1-4)GlcNAc(b1-4)[Fuc(a1-6)]GlcNAc
# Method in brief: as §1
# [10] = target: GlcNAc(b1-3)Gal(b1-4)GlcNAc(b1-3)Gal(b1-4)GlcNAc(b1-3)Gal(b1-4)GlcNAc(b1-2)[GlcNAc(b1-3)Gal(b1-4)GlcNAc(b1-3)Gal(b1-4)GlcNAc(b1-3)Gal(b1-4)GlcNAc(b1-6)]Man(a1-6)[GlcNAc(b1-3)Gal(b1-4)GlcNAc(b1-3)Gal(b1-4)GlcNAc(b1-3)Gal(b1-4)GlcNAc(b1-2)Man(a1-3)]Man(b1-4)GlcNAc(b1-4)[Fuc(a1-6)]GlcNAc
# Method in brief: as §1
# [11] = target: GlcNAc(b1-3)Gal(b1-4)GlcNAc(b1-3)Gal(b1-4)GlcNAc(b1-3)Gal(b1-4)GlcNAc(b1-3)Gal(b1-4)GlcNAc(b1-2)[GlcNAc(b1-3)Gal(b1-4)GlcNAc(b1-3)Gal(b1-4)GlcNAc(b1-3)Gal(b1-4)GlcNAc(b1-3)Gal(b1-4)GlcNAc(b1-6)]Man(a1-6)[GlcNAc(b1-3)Gal(b1-4)GlcNAc(b1-3)Gal(b1-4)GlcNAc(b1-3)Gal(b1-4)GlcNAc(b1-3)Gal(b1-4)GlcNAc(b1-2)Man(a1-3)]Man(b1-4)GlcNAc(b1-4)[Fuc(a1-6)]GlcNAc
# Method in brief: as §1
# [12] = target: GlcNAc(b1-3)Gal(b1-4)GlcNAc(b1-6)[GlcNAc(b1-3)Gal(b1-3)]GalNAc
# Method in brief: as §1
# [13] = target: GlcNAc(b1-3)[GlcNAc(b1-4)][GlcNAc(b1-6)]GlcNAc
# Method in brief: as §1
# [14] = target: GlcNAc(b1-3)[GlcNAc(b1-6)]Gal(b1-4)GlcNAc
# Method in brief: as §1
# [15] = target: Neu5Ac(a2-3)Gal(b1-3)GlcNAc6S
# Method in brief: as §1
# [16] = target: Neu5Ac(a2-3)Gal(b1-4)GlcNAc(b1-3)Gal(b1-4)GlcNAc(b1-3)GalNAc
# Method in brief: as §1
# [17] = target: Neu5Ac(a2-3)Gal(b1-4)GlcNAc(b1-3)GalNAc
# Method in brief: as §1
# [18] = target: Neu5Ac(a2-6)Gal(b1-4)GlcNAc(b1-2)Man
# Method in brief: as §1
# [19] = target: Neu5Ac(a2-6)Gal(b1-4)GlcNAc(b1-2)Man(a1-3)[Neu5Ac(a2-3)Gal(b1-4)GlcNAc(b1-2)Man(a1-6)]Man(b1-4)GlcNAc(b1-4)GlcNAc
# Method in brief: as §1
# [20] = target: Neu5Ac(a2-6)Gal(b1-4)GlcNAc(b1-2)Man(a1-3)[Neu5Ac(a2-6)Gal(b1-4)GlcNAc(b1-2)Man(a1-6)]Man(b1-4)GlcNAc(b1-4)GlcNAc
# Method in brief: as §1
# [21] = target: Neu5Ac(a2-6)Gal(b1-4)GlcNAc(b1-2)[Neu5Ac(a2-6)Gal(b1-4)GlcNAc(b1-6)]Man(a1-6)[Neu5Ac(a2-6)Gal(b1-4)GlcNAc(b1-2)Man(a1-3)][GlcNAc(b1-4)]Man(b1-4)GlcNAc(b1-4)GlcNAc
# Method in brief: as §1
# [22] = target: Neu5Ac(a2-6)Gal(b1-4)GlcNAc(b1-3)Gal(b1-4)GlcNAc(b1-3)Gal(b1-4)GlcNAc
# Method in brief: as §1
# [23] = target: Neu5Ac(a2-6)Gal(b1-4)GlcNAc(b1-3)Gal(b1-4)GlcNAc(b1-3)GalNAc
# Method in brief: as §1
# [24] = target: Neu5Ac(a2-6)Gal(b1-4)GlcNAc(b1-3)GalNAc
# Method in brief: as §1
# [25] = target: Neu5Ac(a2-8)Neu5Ac(a2-3)Gal(b1-3)GalNAc(b1-4)[Neu5Ac(a2-8)Neu5Ac(a2-3)]Gal(b1-4)Glc
# Method in brief: as §1
binder,measurement,setting,value
KILRGVCKKIMRTFLRRISKKILTGKK [C7A (Sus scrofa)],glycan array binding signal (z-score),[1],0.857
same,glycan array binding signal (z-score),[2],2.43
same,glycan array binding signal (z-score),[3],-0.06
same,glycan array binding signal (z-score),[4],0.609
same,glycan array binding signal (z-score),[5],-0.74
same,glycan array binding signal (z-score),[6],-1.53
same,glycan array binding signal (z-score),[7],-0.83
same,glycan array binding signal (z-score),[8],-0.565
same,glycan array binding signal (z-score),[9],2.43
same,glycan array binding signal (z-score),[10],2.39
same,glycan array binding signal (z-score),[11],2.49
same,glycan array binding signal (z-score),[12],-0.629
same,glycan array binding signal (z-score),[13],-0.24
same,glycan array binding signal (z-score),[14],0.238
same,glycan array binding signal (z-score),[15],1.71
same,glycan array binding signal (z-score),[16],2.25
same,glycan array binding signal (z-score),[17],0.438
same,glycan array binding signal (z-score),[18],-0.792
same,glycan array binding signal (z-score),[19],0.295
same,glycan array binding signal (z-score),[20],0.295
same,glycan array binding signal (z-score),[21],0.348
same,glycan array binding signal (z-score),[22],0.41
same,glycan array binding signal (z-score),[23],0.528
same,glycan array binding signal (z-score),[24],1.32
same,glycan array binding signal (z-score),[25],-0.48
